# Screen size: about 53,000 sequences; about 3,700 (7%) were called active.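 How the source made its calls: active means gene knockdowns whose robust z-score for IL-1 alpha signal is at least 2 or at most -2, so actives lie on both sides; inactive means the rest.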 Many of the other results were omitted from the sample, so actives are more common in it than they were.
# Assay: Components of the Cytosolic LPS Sensing Pathway: Gene Identification via Genome-wide siRNA Screen;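 further: robust z of the log signal after scaling to non-targeting control siRNA wells of the plate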
# Conditions: RAW264.7 macrophages, IL-1a HTRF, actives lie on both sides, screened at 100 nM (by protocol), cells primed 5 h with Pam3CSK4 first
# How it was run: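 RAW264.7 mouse macrophages reverse-transfected with single siRNAs (100 nM final) for 48h, primed with Pam3CSK4 for 5 hours, then transfected with LipidA for 24 hour. Supernatant IL-1a read by HTRF; values normalized to negative-control median, log-transformed robust z-scores.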
row,Sequence,z-score
1,GCACAACCAAUUACGUGGCTT against Gpnmb,-0.149 (inactive)
2,GGAGCUGUUUUCUGUGAAGTT against Mrps2,0.0283 (inactive)
3,GGGUAUGAUGUGAUUGCUCTT against Eif4a2,0.0435 (inactive)
4,GCGUGAACCUCCUUCUUGATT against Ramp3,-1.29 (inactive)
5,GGCCAUGGUUCUAUAGGACTT against Zbtb37,0.764 (inactive)
6,GGUGGAGAAGCUCAUUGCUTT against Zap70,0.444 (inactive)
7,CGAUGCAAAAAGAAUAGACTT against Mark1,0.673 (inactive)
8,CCAUUUACCCAUGCGGCUATT against Creb3l2,-1.94 (inactive)
9,CCAAAGCCUGAAAUGGUGGTT against Cxcr4,-2.36 (active)
10,CCUGAGACAUACUUAAUGUTT against Anapc10,0.747 (inactive)
11,GGCCUAUAAGUUGGACUCCTT against Sstr5,-0.897 (inactive)
12,GGUAUUUGAAUUUCGUCCCTT against Zc3h15,0.122 (inactive)
13,CCAUUCAUACCAUACCUGUTT against Tmem50a,-0.521 (inactive)
14,GCGAAGGAAUUUAAGGACCTT against Tmod1,0.836 (inactive)
15,GCGGUCACGUGUGAUGGAUTT against Zfp653,3.98 (active)
16,GCAAGUCCAUUCUUUUUCATT against Tmprss11g,-0.643 (inactive)
17,CCAAGAUUCUCCUGAAUUATT against Plod2,-0.183 (inactive)
18,GGCAUGGCUGGCAAAAACATT against Ppp1r15a,-1.85 (inactive)
19,CCAAAAUAAGUGUGGUCAATT against Vstm2l,-0.623 (inactive)
20,GGAGGAGAGGAGAAUAGCATT against Atp5k,-0.586 (inactive)
21,CCAAGCCAAGCAAUCUUGATT against Chat,-0.247 (inactive)
22,GGAGUAUGAAUUUGUGACUTT against Arhgdig,-0.526 (inactive)

row,Sequence,z-score
1,GGUGAACUUUACCUUCAACTT against Mov10,0.867 (inactive)
2,GGUCUCAGUUGGAAUUAUUTT against Pds5a,-0.806 (inactive)
3,GGUCUUCUUAGCUUUUUUUTT against Plppr1,-0.713 (inactive)
4,CCCUUGAAGAUGAAACCAGTT against Smarca5,-0.277 (inactive)
5,GGAGUCAACACACAUCAAGTT against Zfp13,1 (inactive)
6,GGUGGUGCCAAGAUGUUGUTT against Aste1,2.26 (active)
7,GGAGAAAAGGAAGUUGAGGTT against Bnip3l,-1.76 (inactive)
8,GCUUUUCCGUGAUCAUACATT against Tex14,0.0691 (inactive)
9,GGCCCAGAAGGUUAUCAUCTT against Ptf1a,0.606 (inactive)
10,GGAAAAUGGAGCUGUGCUCTT against Prelid3a,0.298 (inactive)
11,GGAUAUGAAACAAUAACAGTT against Arid5b,-0.349 (inactive)
12,GCGUAAGGAAUUGUCUAACTT against Hoxd12,4.05 (active)
13,GGCUUUAGCAGAUGAGCGATT against Sptbn4,-0.0568 (inactive)
14,CCUUUUACACUCUAGUAUGTT against Ptger4,-0.349 (inactive)
15,GCCGCUAACUAAAGUCAAATT against Aloxe3,1.15 (inactive)
16,GGAGAGUGUGUUUUCAGGCTT against Bop1,3.08 (active)
17,GGAAGUGGUGGCCAUCAAGTT against Stk25,1.08 (inactive)
18,GCAACAAUGUGGUUCCUAUTT against Rab11a,0.616 (inactive)
19,GGUCAUCAAUGCCACAGCUTT against Lpo,-2.24 (active)
20,GGAGCACUUUGUAUGGAACTT against Ube2q2,2.97 (active)
21,GGUUAUUGGCACUUUUAGATT against Ect2,0.0504 (inactive)
22,CCUCCACUAUACGGUAAGUTT against Pla2g2c,-3.37 (active)

row,Sequence,z-score
1,GGUACCCACUAGAGGAUCATT against Madd,-2.61 (active)
2,GGCAGAAAUCCAUCAGAGATT against Rtkn2,-0.349 (inactive)
3,GCUAAGUUUCACCCAAAGGTT against Dennd2c,1.42 (inactive)
4,GGAUCAGUAGCAUUAACAATT against Tcf7l2,0.414 (inactive)
5,GGUGUAACUGGGCUGCAUGTT against Avpi1,0.269 (inactive)
6,GGAUGGAGGAAGACUCGAUTT against Etv6,2.14 (active)
7,GGCGAGUUCAGGAGUUUACTT against Fmnl1,2.55 (active)
8,GGAUACAGUUUCUGAAAUCTT against Mlxipl,2.6 (active)
9,GCAAUCUGUCCUUCUGUGATT against Olfr1133,-0.818 (inactive)
10,GGAUUCGAGUGGUAACAAGTT against Nmral1,0.617 (inactive)
11,GGCUUUCUUCAGUUUUGUCTT against Slc33a1,-1.37 (inactive)
12,CGUGAAUCACUAUACAUAATT against A630052C17Rik,-1.39 (inactive)
13,GGCAGAUCUGAUCAACGGATT against Mtln,-2.14 (active)
14,GACAAGCUGUGGAGAAGUGTT against Lce1b,0.298 (inactive)
15,GGUAAACUUGACAAUAGGATT against Zc3h14,-0.512 (inactive)
16,GCACACUGAUGAACUUACCTT against Ston2,2.55 (active)
17,GCUCACACUCUUCAUUAUCTT against Olfr1408,-2.91 (active)
18,GCGUGAGAGAUACCGCCAUTT against Gnai2,-0.847 (inactive)
19,CGGUAUGAGUAGGAUCUCCTT against Cd83,-0.577 (inactive)
20,GGAGAAGAACUAAAACUUATT against Bbs7,0.846 (inactive)
21,GGAGAACCCUUAUGUGACATT against Pik3ca,-1.91 (inactive)
22,GCUUCUAAGCUUUAGAGGGTT against Rassf10,-1 (inactive)

row,Sequence,z-score
1,GGAAUGAAGCCUGAACAGATT against Strc,0.151 (inactive)
2,GGGAGGUGCAGAUAGGAUUTT against Csrp1,0.912 (inactive)
3,GGUGUUGAACAAGUGCGACTT against Tescl,-0.987 (inactive)
4,GGUUGGUUCUUACUUGAAATT against Mindy3,0.613 (inactive)
5,GGGAAAGUGUGUAAUAAAUTT against Egflam,-0.774 (inactive)
6,GGAGCUCGCCAAAAGGAAGTT against Cep19,1.97 (inactive)
7,GGAAAUAAACAAGUCCCACTT against Urm1,0.465 (inactive)
8,CCUUAGCUGUCCUUGUGGUTT against Defb28,-1.36 (inactive)
9,GGACCAAGGGUUCAUAGCATT against Wdr35,-0.137 (inactive)
10,GGAAAUGCUGCCAUUGUUATT against Aldh3a2,0.333 (inactive)
11,CCUUGGAUGUAUUCAUAUATT against Prkar2a,0.255 (inactive)
12,GGACAUUGACCUGUUCGGCTT against Eef1d,0.952 (inactive)
13,GCUUUCCGGAAUACGAGCUTT against Snapc3,-0.638 (inactive)
14,GGACCUAAAGUUUCUCUCATT against Ccnc,-0.2 (inactive)
15,GGAGAUAUCCAUCAAUAGUTT against Nbr1,0.874 (inactive)
16,GGGUGUUGUGUCCUCUCAATT against Gckr,0.0744 (inactive)
17,GCCUGUUUAGAAUUAGAGATT against Plekhs1,0.135 (inactive)
18,GGAUUGGUUUAGUCAAUAATT against Psmc4,-2.03 (active)
19,GCGACCUUAGACAUUUGCATT against Prkrip1,-0.652 (inactive)
20,GGACAAAUUUGCAUAGAUUTT against Rab10os,2.93 (active)
21,GGGCAACCUGGUUACACAUTT against Zfp637,1.25 (inactive)
22,GCUUAACUAGUAUCCUAUGTT against Tas2r135,-0.228 (inactive)

row,Sequence,z-score
1,CCCUUGAUUACACCACAGUTT against Cfc1,-2.6 (active)
2,GCAUUUCGACGCGGCUUUUTT against Snapc1,0.617 (inactive)
3,GGUCUUCCAAGAAAAAGGCTT against a,1.07 (inactive)
4,GCACCUCUGACAAGGUUCUTT against Plin1,2.65 (active)
5,GCUACUUCAUGGAAUCUUCTT against Mrgprb8,-0.668 (inactive)
6,CGUGUUGGAGUACAAUGAGTT against Imp3,-0.927 (inactive)
7,GCAGUGCUCUUUAGCAUAATT against Zfp689,1.01 (inactive)
8,CCUGUUUCAGUCAUUAGUGTT against Slc22a2,2.6 (active)
9,GGAAAGUGCCAUGAAGACCTT against Dbi,-1.42 (inactive)
10,AACAUGUCCAACCUAGGCATT against Lefty1,-1.44 (inactive)
11,UGCCUGUAAACCAACAAGGTT against Prb1,-2.04 (active)
12,GGCAGCUGAAGAUUAUGGATT against Tagln,0.837 (inactive)
13,GCAUCCUUCACUCAAAUAUTT against Aspa,3.17 (active)
14,GGGAGGUUACUAUGGAGACTT against Mia,1.68 (inactive)
15,GCACAGCUACCAUUCACAATT against Nxpe2,-1.97 (inactive)
16,GCGCAUAUUUUAUCAACUCTT against Plcb3,0.38 (inactive)
17,GGAAGUGCUUUGAAGAAGATT against Strip2,1.21 (inactive)
18,CCCUAUCAACUGAUCUUUUTT against Scml2,-0.732 (inactive)
19,GGCGAGUCUACGUGACACUTT against Arrb1,0.701 (inactive)
20,CCUCAAAAUGGCUAUGGACTT against 1520401A03Rik,0.587 (inactive)
